{
  "source": "paper PMC12136788",
  "binders": {"B1": {"name": "chr11:44378942:44378943:+_ENSMUSG00000019189_ENSMUST00000019333|mus_mus|motif|central (ssRNA)", "RNA": "GGGAGUUCUACAGUCCGACGAUCUUUAAAUUUAUUAAGACAUUCAGCUAUGUCUGUCAGUCUACAUCCAAAUUUGCGGCGGAAAACAAAGGAAAACCACACCCCACAGUAGGAAUACCAAGUCUGAAAUACACUUUUUUUUGACAACAGAGGAUUGAGCAUCA"}, "B2": {"name": "chr8:93522421:93522422:+_ENSMUSG00000056608_ENSMUST00000048665|mus_hu|FALSE|FALSE (ssRNA)", "RNA": "GGGAGUUCUACAGUCCGACGAUCAGACUGGAUCAUUGCUUGAAGAUGAAAAUCAGAAGCAGCUGGAUUGUAAGUAUCUCUAAAUUCUCCAAGUAUUUUCUCCUCAGCACCUUUUAUAAGAUAUGGAUGAUUACAACAUUUCCUCAACAGAGGAUUGAGCAUCA"}, "B3": {"name": "chr19:42259214:42259215:+_ENSMUSG00000018820_ENSMUST00000165783|mus_mus|FALSE|FALSE (ssRNA)", "RNA": "GGGAGUUCUACAGUCCGACGAUCGCUAUAGUGACUGCUGCAGACUCAGAGACACUAGGAAAGUUGCAAGUGUAUAUUUUCUAUCUAAAUUUCUAACUAAAAUUUGCCCUGUUUUAUUCACUGGCCCAAAGGAUUCUUUUUUAACAACAGAGGAUUGAGCAUCA"}, "B4": {"name": "chr3:102833055:102833056:+_ENSMUSG00000068823_ENSMUST00000029446|mus_mus|motif|central (ssRNA)", "RNA": "GGGAGUUCUACAGUCCGACGAUCUCAGUAGUAUUUGCUGACUCUUCUUUUUUCAGCACAAGUUCCAAAGGAUGAAAGUUGCGGGUAUUUAAAAAAAGAAAAAAAAAAGAAAAAGAAAAAAAGAAAAAAAAAAGGAGAGCGAGACAACAGAGGAUUGAGCAUCA"}, "B5": {"name": "142051865_142054343_4063_CDS_ENSG00000114127_ENST00000264951|human|control|control (ssRNA)", "RNA": "GGGAGUUCUACAGUCCGACGAUCUGACUGUACUUCAUUUUCUUUGGAGAUAUUCAAAGAUGCUAAAAAGUUCUCAAUUCCAGAGUUAGGCUGCUUAUUGGACAUUUUUUGGGACCAACACUCAGCUUUAGGACUCUUACACUCCAACAGAGGAUUGAGCAUCA"}, "B6": {"name": "chr3:102833055:102833056:+_ENSMUSG00000068823_ENSMUST00000029446|mus_mus|FALSE|FALSE (ssRNA)", "RNA": "B4 RNA with G82U, G83A"}, "B7": {"name": "chr8:117878989:117878990:-_ENSG00000164754_ENST00000297338|hu_hu|hu_hu_hu_mus_True|8_8 (ssRNA)", "RNA": "GGGAGUUCUACAGUCCGACGAUCCCAGAGGCCCUCGUUUACUGAGGACAAAAUGUGCGUAGAACAUUUUUCUUAUUUGCUAUGAAAUAAGAAGAAACCUGGAUCUCGGCGGGGAGCCGGGAGGGGUUGGGUGGCCCGGGAGGGCAACAGAGGAUUGAGCAUCA"}, "B8": {"name": "chr3:100058692:100058693:+_ENSG00000114021_ENST00000480073|hu_mus|motif|central (ssRNA)", "RNA": "GGGAGUUCUACAGUCCGACGAUCAUAGUCAGGAAAGUAGGUUGUUCCAUAUGGAGAAUUGAAGCACUCAGGCAGAGAAACGGUGUUGGCACCUUGCUUUGCUGCCUCCCGCACUAGGCUACAAGCCCGGGUAAGGUUAUCUGACAACAGAGGAUUGAGCAUCA"}, "B9": {"name": "chr10:1038552:1038553:+_ENSG00000107937_ENST00000545048|hu_hu|FALSE|FALSE (ssRNA)", "RNA": "GGGAGUUCUACAGUCCGACGAUCCAUAGAACGGAUGAAUAUCAUCCAAUUUGGGGAAAUCUGUUAGAAUUUGUGAAAGUCUAUCAUGGUAAUUCUGUUGAGUAAAUUUGACUUUUCUCAUGUAAAAAUGUCUAAUGCGAUGUACAACAGAGGAUUGAGCAUCA"}, "B10": {"name": "chr9:91931296:91931297:+_ENSG00000123975_ENST00000314355|hu_hu|hu_hu_hu_mus_True|48_108 (ssRNA)", "RNA": "GGGAGUUCUACAGUCCGACGAUCAGAUUGACGAUCCCCAGCUGCACUUCAUUUUUGUUGUUCUUUUGGAAGAGGUCGUCUAAAGAGAAGAAUAUGUGGUUCUGGCUCAUGAAUCAUGUAAUGAACCCAUCCUAGACUCUGUUGCAACAGAGGAUUGAGCAUCA"}, "B11": {"name": "chr2:62103349:62103350:-_ENSG00000115484_ENST00000544079|hu_mus|motif|central (ssRNA)", "RNA": "GGGAGUUCUACAGUCCGACGAUCAAUAUAGGCUCUCUCCUCUCGAAGCACUCGAUCCAUCUGGGCAUAGUCAGAUACGGCGGUUUGAUUAUCCAUAUCUGUUUUAGGAGCAGAUAAGCAAAACUGAAUAAGCCCAAUCUUAGCCAACAGAGGAUUGAGCAUCA"}, "B12": {"name": "chr2:170668292:170668293:+_ENSG00000138385_ENST00000260956|hu_mus|motif|central (ssRNA)", "RNA": "GGGAGUUCUACAGUCCGACGAUCACCUAAUUCGCUUUUCUUUUUAAAAGCUUCUGAAGACAAAAAGCAGCUUAAAAUCGGACGGAGGAAUAAAAACACUGCUUACUAAAUAAACUACUUGUCUCUAGCACCAUUUUCUCUUUUCAACAGAGGAUUGAGCAUCA"}, "B13": {"name": "203424622_203424742_3669_3pUTR_ENSG00000204217_ENST00000374580|human|control|control (ssRNA)", "RNA": "GGGAGUUCUACAGUCCGACGAUCUUUUAUUUUUAAACAUCUUCUGCAUGUUUAAAUGAUGCAAAAAAUAAUUUCACUCCAUAGGCUUGAAAACAUUUCACAGACAGUUCAUUCCUAUAUCUUUAGACACCAUGGUUGUAGCAGCAACAGAGGAUUGAGCAUCA"}, "B14": {"name": "chr1:35650007:35650008:-_ENSG00000116560_ENST00000357214|hu_hu|motif|central (ssRNA)", "RNA": "GGGAGUUCUACAGUCCGACGAUCAUCCAUAAAAAGAUAGCUUUCUUACUAAAAUGCAAGAAUUUAAAAGAUUGGUAUCGGAACAAAAAAACAAAACAAACUGGAAUGAAAGCCUAAAUAUCACAUCUAAAAUCGGGGUUUUUUCAACAGAGGAUUGAGCAUCA"}, "B15": {"name": "chr20:57486015:57486016:+_ENSG00000087460_ENST00000306090|hu_mus|FALSE|FALSE (ssRNA)", "RNA": "GGGAGUUCUACAGUCCGACGAUCCCUUUUUUUUCUUUUUCUUCUGUAGGCCGCCUUAAGCUUACUAAAUUUGGAACAUCUAAGCAAGCUGAAGGGAAGAGGGGUUUUUCAGAAUCACUGGGGGAAAAAGGAAAGGUUGCGGUGCAACAGAGGAUUGAGCAUCA"}, "B16": {"name": "chr7:93623566:93623567:-_ENSG00000105829_ENST00000222547|hu_hu|FALSE|FALSE (ssRNA)", "RNA": "GGGAGUUCUACAGUCCGACGAUCGAACAAAUUCCAAAUUCACAAUUACAUGCAUCACCUCAGUUUAAUAAUCCAAUAAAUGAUAAAAAAGACAAAUAAAGAAAACAGCAUCAUAUAGCACAGCAGCUUUGUUUGGCUCCCUCUCAACAGAGGAUUGAGCAUCA"}, "B17": {"name": "chr19:41288892:41288893:-_ENSMUSG00000025016_ENSMUST00000025989|mus_mus|motif|central (ssRNA)", "RNA": "GGGAGUUCUACAGUCCGACGAUCUGGAUGGAACUGAGAAAGCUGGUUAAUUUUAAGAUAAAUAAAUGAGGUUGAUCCAAACGGAGAUUAAGAUGACAGCAGAUAUAUUCCAUGCAGAAUUGAAUAGCUUUUAAUUUUGUUUUUCAACAGAGGAUUGAGCAUCA"}, "B18": {"name": "chr6:136599331:136599332:-_ENSG00000029363_ENST00000527536|hu_mus|motif|central (ssRNA)", "RNA": "GGGAGUUCUACAGUCCGACGAUCGGGGGCAUCUGAGCAUGAUGAACUCUGACUGGGUGGUGUAGCAAUAGGUGAAGGACGGUGAGGUGACCUUGGACUAUUAUCAUAAGCUGAAAGGCCAGGCCAAAUAUCACCAGAAGUAGCCAACAGAGGAUUGAGCAUCA"}, "B19": {"name": "chr15:40462788:40462789:+_ENSG00000156970_ENST00000287598|hu_mus|FALSE|FALSE (ssRNA)", "RNA": "GGGAGUUCUACAGUCCGACGAUCAAAGCGGGGGUCAUUAUAAUAGCGCGUCUCUCCUUGGAGUGCUUCUAUCGCUCUCUCCACUAACGCUGACAUGUUACUCUCUUUCCCCCCUUGAGGGUAGUUCUGUUCUGUCCAAUUAAUCAACAGAGGAUUGAGCAUCA"}, "B20": {"name": "chr2:128501614:128501615:-_ENSMUSG00000014355_ENSMUST00000014499|mus_mus|FALSE|FALSE (ssRNA)", "RNA": "GGGAGUUCUACAGUCCGACGAUCAGCCACAGGGGAUUCGCCUUUGGAGAGGCUUCUGAGAUGUGCUGUCAGGGAGCUGCUAGUAGUUGCAUUCUGCAGGGUCCCUGCCUGCUCAGGGAACUUUAAAACAGCAUUCUCUUCCUCCAACAGAGGAUUGAGCAUCA"}, "B21": {"name": "52131286_52135943_886_CDS_ENSMUSG00000022637_ENSMUST00000114471|mouse|control|control (ssRNA)", "RNA": "GGGAGUUCUACAGUCCGACGAUCCGUGAGAAAUGCCAUGUAUCCCGGGUGAGUCACAGCCAAGAAGUUCCAAUUCCGUAAAAUAGAGCCCCAGGGCUGAAAUAGCCUGGUAAAAAUAUCAAAUUCAAACACUGAGAUGUAAUCCAACAGAGGAUUGAGCAUCA"}, "B22": {"name": "chr1:130485734:130485735:-_ENSMUSG00000045382_ENSMUST00000052172|mus_hu|FALSE|FALSE (ssRNA)", "RNA": "GGGAGUUCUACAGUCCGACGAUCGAUGAAGGAGUCGAUGCUGAUCCCAAUGUAGUAAGGCAGCCAACAGGCGAAGAAAGCCAGGAUGAGGAUGACUGUGGUCUUGAGGGCCUUGCGCUUCUGGUGGCCCUUGGAGUGUGACAGCAACAGAGGAUUGAGCAUCA"}},
  "note": "Residue numbers refer to the chain shown, from its start. Whole data set: some 24,000 sequences, median “enrichment r” near 0.99, cut for the highest 2% near 3.7. For the sample, the highest values were picked, then their nearest neighbours and some sequences at random.",
  "data": [
    {"target": "T1, UNK ZnF1-3 (human, UniProt Q9C0B0 31-174)", "T1 sequence": "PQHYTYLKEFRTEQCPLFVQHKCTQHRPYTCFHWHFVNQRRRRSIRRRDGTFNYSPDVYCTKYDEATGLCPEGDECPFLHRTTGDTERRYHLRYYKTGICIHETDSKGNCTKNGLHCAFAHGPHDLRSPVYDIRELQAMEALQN", "assay": "nsRBNS (natural sequence RNA bind-n-seq); RBNS binding buffer (assumed for nsRBNS): 25 mM Tris pH 7.5, 150 mM KCl, 3 mM MgCl2, 0.01% Triton X-100, 500 ug/ml BSA, 20 U/ml SUPERase-In, 4 C; UNK is unkempt and MSI1 is Musashi-1; names of the RNAs are library labels; protein concentration not given here; high values mean tight binding", "units": {"binding signal": "enrichment R"}, "values": [
      {"binder": "B1", "binding signal": 1.46},
      {"binder": "B2", "binding signal": 1.27},
      {"binder": "B3", "binding signal": 1.32},
      {"binder": "B4", "binding signal": 8.15},
      {"binder": "B5", "binding signal": 0.644},
      {"binder": "B6", "binding signal": 5.11},
      {"binder": "B7", "binding signal": 1.2},
      {"binder": "B8", "binding signal": 1.65},
      {"binder": "B9", "binding signal": 0.818},
      {"binder": "B10", "binding signal": 0.894},
      {"binder": "B11", "binding signal": 1.05},
      {"binder": "B12", "binding signal": 1.16},
      {"binder": "B13", "binding signal": 0.637},
      {"binder": "B14", "binding signal": 4.37},
      {"binder": "B15", "binding signal": 1.66},
      {"binder": "B16", "binding signal": 2.97},
      {"binder": "B17", "binding signal": 5.2},
      {"binder": "B18", "binding signal": 1.72},
      {"binder": "B19", "binding signal": 0.581},
      {"binder": "B20", "binding signal": 1.19},
      {"binder": "B21", "binding signal": 1.06},
      {"binder": "B22", "binding signal": 1.35}
    ]}
  ]
}
